27 compounds from PubChem BioAssay (NCATS) can be followed below.

Records with an inconclusive call do not appear. A call without a number means that no potency is given here. Unmarked numbers belong to inactive results. Active and inactive are the calls of the source. The call rests on the fitted dose curve; in most records, active means well fitted inhibition curve with a large enough effect; inconclusive means small, poorly fitted or top-dose-only effect; inactive means no such curve, though single readings can be large or run the other way.
Potency means the concentration at half of the fitted maximal effect.

The assay concerns Zika virus NS2B-NS3 protease (unlinked complex). Put plainly: Primary screen GU Rhodamine qHTS for Zika virus inhibitors: Unlinked NS2B-NS3 protease assay (AID 1347159). Further: nearly all actives have a fitted effect of over 60% in size. As to conditions: Recombinant ZIKV NS2B-NS3 protease, Rhodamine110 substrate fluorescence; series mostly up to 107 µM. Summed up:
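Unlinked NS2B/NS3, 25 nM; Rhod110 peptide, 1.5 microM; compounds, up to 114 microM. Reaction run 15 min at RT in 10 mM Tris-HCl pH 8.0, 0.01% Tween 20; kinetic fluorescence change fitted with a 4-parameter Hill model.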
For orientation: qHTS replaces the single test concentration by a dilution series.
On to `COC(=O)C1=COC(O[C@@H]2O[C@H](CO)[C@@H](O)[C@H](O)[C@H]2O)/C(=C\COC(=O)/C=C/c2ccccc2)C1CC(=O)OCCc1ccc(O)cc1` (some centres not stated), for which the Potency entry was “inactive”. Still for that read-out and setting: under `C=C1C[C@H](O)[C@@H](O)[C@@]2(C)C1[C@@H](O)[C@H]1OC(=O)C3[C@@H](C)[C@@H](O)[C@H](O)C2[C@]31C` (some centres not stated) stands “inactive”; under `CC1(C)C[C@@H]2[C@H](C1)[C@@]1(C)C[C@]13C(O)OC[C@]3(O)[C@H]2O` (some centres not stated), “inactive”; under `CCN1CCN(C(=O)N[C@@H](C(=O)N[C@@H]2C(=O)N3[C@@H]2SC(C)(C)[C@@H]3C(=O)O)c2ccccc2)C(=O)C1=O`, “inactive”. On the same count and under the same terms, under `CC(=O)OC12CC(C)C(O)C1/C=C(/COC1OC(CO)C(O)C(O)C1O)CCC1C(/C=C(\C)C2=O)C1(C)C` (configuration not stated) stands “inactive”; under `C/C=C(\C)C(=O)O[C@H]1C=CC(=O)O[C@H]1/C=C/[C@H](O)[C@@H](C)O`, “inactive”.

On to `O=C(O)c1ccc(NC(=O)[C@H](CC2CCCC2)n2cnc(C(F)(F)F)c2)nc1`, for which the Potency entry was “inactive”.

In the case of `C=C1CCc2occ(C)c2[C@H]2[C@H]1[C@@]13O[C@@]1(C[C@@H](C)[C@H]3OC(C)=O)[C@H]1O[C@@]21C`, the Potency result was “inactive”. On the same count and under the same terms, then `O=C(Nc1ccn(Cc2c(F)cccc2C(F)(F)F)n1)c1c(F)cccc1F`, with “inactive”; and `C/C=C(\C)C(=O)OC[C@H]1O[C@H](O[C@H]2O[C@H](CO)[C@@H](O)[C@H](O)[C@H]2O[C@@H]2O[C@H](CO)[C@@H](O)[C@H](O)[C@H]2O)[C@H](O[C@@H]2O[C@H](CO)[C@@H](O)[C@H](O)[C@H]2O)[C@@H](O)[C@@H]1O`, with “inactive”; and `CCCCCOC(=O)Nc1nc(=O)n(C2O[C@H](C)[C@@H](O)[C@H]2O)cc1F` (some centres not stated), with “inactive”. Same read-out and setting: then `CC/C=C/C(O)C(O)C1=C(C)C(=O)C2(O1)C(=O)NC(OC)(C(=O)c1ccccc1)C2O` (configuration not stated), with “inactive”; and `COc1ccc2c(c1)N1C(=O)C[C@@]34C=CC[N@+]5([O-])CC[C@H]2[C@H](CC3)[C@@]145`, with “inactive”.

Regarding `COC(=O)C1=CO[C@@H](O[C@@H]2O[C@H](CO)[C@@H](O)[C@H](O)[C@H]2O)/C(=C\CO)[C@@H]1CC(=O)OCCc1ccc(O)cc1`, the Potency result is “inactive”.

For `N#Cc1cccc(-c2nc(-c3cccnc3)no2)c1`, the Potency result is “inactive”.

Consider `OC[C@@]1(O)CO[C@@H](OC[C@H]2O[C@@H](OCc3ccccc3)[C@H](O)[C@@H](O)[C@@H]2O)[C@@H]1O`, for which the Potency entry was “inactive”. `COc1cnc(-n2cnc(C)n2)c2[nH]cc(C(=O)C(=O)N3CCN(C(=O)c4ccccc4)CC3)c12`: the Potency result is “inactive”. The same measure, in the same setting: under `Cc1ccc(-n2nc(C(C)(C)C)cc2NC(=O)Nc2cc(COc3cccnc3)[nH]n2)cc1` stands “inactive”; under `C=C1CCC2[C@](C)(CCC[C@]2(C)C(=O)O)[C@H]1CC/C(C)=C/C(=O)OC` (some centres not stated), 12.6 µM (active); under `C=C1CCC2C(C)(C(=O)OC)CCCC2(C)C1CCC1=CCOC1=O` (configuration not stated), “inactive”. Same read-out and setting: under `CCc1cccc2c3c([nH]c12)[C@@](CC)(CC(=O)O)OCC3` stands “inactive”. With `CC(=O)OC1C(CO)OC(O[C@H]2[C@H](OC(=O)[C@]34CCC(C)(C)C[C@H]3C3=CCC5[C@@]6(C)CC[C@H](O[C@@H]7O[C@H](C(=O)O)[C@@H](O)[C@H](O[C@@H]8OC[C@@H](O)[C@H](O)[C@H]8O)[C@H]7O[C@@H]7O[C@H](CO)[C@H](O)[C@H](O)[C@H]7O)[C@@](C)(C=O)C6CC[C@@]5(C)[C@]3(C)C[C@H]4O)O[C@H](C)[C@H](OC3OC(C)C(OC4OCC(O)C(O)C4O)C(O)C3O)[C@@H]2O)C(O)C1O` (some centres not stated), the activity change, negative = inhibition is 21.3% [at 19.1 µM]. Consider `CCCC1=CC2=C(CO1)C(=O)C(C)(O)C(OC(=O)c1c(C)cc(OC)cc1O)C2` (configuration not stated), for which the Potency entry is “inactive”. Still for that read-out and setting: then `CC1(C)C=Cc2c(ccc3c2N=C2C(C)(C)[C@@H]4C[C@]56CCCN5C(=O)[C@@]4(C[C@]23O)NC6=O)O1`, with “inactive”.

For `COC(=O)c1c(CC=C(C)C)c(OC2OC(CO)C(O)C(O)C2O)c2ccccc2c1OC1OC(CO)C(O)C(O)C1O` (configuration not stated), the Potency result is “inactive”. As to `C[C@]1(OC(=O)/C=C\c2ccc(O)cc2)C[C@@H](O)[C@]2(O)C=CO[C@@H](O[C@@H]3O[C@H](CO)[C@@H](O)[C@H](O)[C@H]3O)C12` (some centres not stated), the Potency entry was “inactive”. On the same count and under the same terms, then `CC(=O)O[C@H]1[C@H](O[C@H]2CC[C@]34C[C@]35CC[C@]3(C)[C@@H]([C@@]6(C)CC[C@@H](C(C)(C)O)O6)[C@@H](O)C[C@@]3(C)[C@@H]5C[C@H](O[C@@H]3O[C@H](CO)[C@@H](O)[C@H](O)[C@H]3O)[C@H]4C2(C)C)OC[C@@H](OC(C)=O)[C@@H]1O`, with “inactive”.
